This is an account of results in PubChem BioAssay (Tox21).

Values without a mark were called inactive. Activity calls are given as the source filed them. Calls follow the shape of the dose curve; as a rule, active = well fitted curve in the direction sought with a large enough effect in the repeat runs; inconclusive = weak or mixed curves; inactive = flat fitted curve, though single readings scatter.
% is scaled to controls: 0 for no effect and ±100 for the full control effect.

The nature of one test: qHTS assay to test for compound auto fluorescence at 535 nm (green) in HepG2 cells (AID 720675). Also: potency is read from the fitted curve at half-maximal effect. As to conditions: green autofluorescence 485/535 nm, 1 h; series mostly up to 91.3 µM; fluorescence, % of fluorescein control: at the top concentration.
Take `O=c1[nH]c(Cl)c(Cl)cc1Cl`: the “fluorescence, % of fluorescein control” value is -0.292%. Same read-out and setting: with `Oc1cccc(Cl)c1Cl` the figure was -0.0422%; with `CC1(C)[C@H](/C=C2\CCSC2=O)[C@@H]1C(=O)OCc1coc(Cc2ccccc2)c1`, 0.0822%. As to `C=CC(=O)[O][Sn]([CH2]CCC)([CH2]CCC)[CH2]CCC`, the “fluorescence, % of fluorescein control” value was 0.0512%. On to `CCN(CC)C(=S)S`, for which the Potency entry was “inactive”. Turning to `Fc1ccc(C(OCCN2CCN(CCCc3ccccc3)CC2)c2ccc(F)cc2)cc1`, the “fluorescence, % of fluorescein control” value was -0.0015% [at 46 µM]. Still for that read-out and setting: with `CO/N=C(\C(=O)OC)c1ccccc1CO/N=C(\C)c1cccc(C(F)(F)F)c1` the figure was 0.017%; with `CC[C@H](C)[C@H]1O[C@]2(C=C[C@@H]1C)C[C@@H]1C[C@@H](C/C=C(\C)[C@@H](O[C@H]3C[C@H](OC)[C@@H](O[C@H]4C[C@H](OC)[C@@H](NC)[C@H](C)O4)[C@H](C)O3)[C@@H](C)/C=C/C=C3\CO[C@@H]4[C@H](O)C(C)=C[C@@H](C(=O)O1)[C@]34O)O2`, 0.244%; with `CCC(OC(C)=O)C(CC(C)NC)(c1ccccc1)c1ccccc1` (configuration not stated), 0.0122% [at 95.7 µM]. On the same count and under the same terms, with `COc1ccc2c3c1O[C@H]1[C@H](O)CC[C@H]4[C@@H](C2)N(C)CC[C@@]341` the figure was 0.0704%. For the compound `Nc1nc(N)c(N)c(N)n1`, the Potency was 31.6 µM (active).

`O=[N+]([O-])c1cc(C(F)(F)F)c(Cl)c([N+](=O)[O-])c1Nc1ncc(C(F)(F)F)cc1Cl`: the “fluorescence, % of fluorescein control” value is 0.0282%.

For `CCN(CC)CCc1c[nH]c2ccccc12`, the “fluorescence, % of fluorescein control” value was 0.0188% [at 95.7 µM]. For `Brc1cccc(-c2ccccc2)c1`, the “fluorescence, % of fluorescein control” value was -0.0113%. Still for that read-out and setting: the value for `S=C=Nc1ccccc1` was 0.0332% [at 95.7 µM]; that for `COP(=O)(OC)Oc1ccc([N+](=O)[O-])cc1` was 0.0381%; that for `Cc1c([N+](=O)[O-])c(C)c([N+](=O)[O-])c(C(C)(C)C)c1[N+](=O)[O-]` was -0.0211%. On to `CC1CN1` (configuration not stated), for which the “fluorescence, % of fluorescein control” value is 0.0608%. On the same count and under the same terms, with `CC(=O)[O][Sn]([c]1ccccc1)([c]1ccccc1)[c]1ccccc1` the figure was 0.0285%; with `COP(=S)(OC)Oc1nc(Cl)c(Cl)cc1Cl`, -0.0054%. Turning to `CCCCCCCCCCCCCCn1cc[n+](C)c1`, the Potency entry was “inactive”. Take `CCCCc1ccccc1`: the “fluorescence, % of fluorescein control” value was -0.111%.

As for `BrCCCBr`, the “fluorescence, % of fluorescein control” value was 0.0093% [at 95.7 µM]. Still for that read-out and setting: with `c1cc[n+]2c(c1)-c1cccc[n+]1CC2` the figure was 0.0579% [at 46 µM]; with `[O-][Cl+3]([O-])([O-])O`, -0.101% [at 95.7 µM]. Regarding `COc1c2c(cc3c1OCO3)CCN(C)C2`, the fluorescence, % of fluorescein control is -0.0459% [at 18.6 µM]. For `ClC1=C(Cl)[C@]2(Cl)[C@H]3[C@H]([C@@H]4C=C[C@H]3C4)[C@@]1(Cl)C2(Cl)Cl`, the Potency result was “inactive”. On to `COc1cnc(OC)n2nc(NS(=O)(=O)c3c(OCC(F)F)cccc3C(F)(F)F)nc12`, for which the “fluorescence, % of fluorescein control” value was -0.0222%. Same read-out and setting: the value for `COc1ccc2[nH]cc(CCN(C(C)C)C(C)C)c2c1` was -0.153% [at 95.7 µM]. With `CN(C)C(=S)SSC(=S)N(C)C`, the Potency entry was “inactive”. For `CN1C(=O)[C@@H](NC(=O)c2cc3ccccc3[nH]2)N=C(c2ccccc2)c2ccccc21`, the “fluorescence, % of fluorescein control” value was -0.0368% [at 46 µM]. As for `COP(=S)(NC(C)C)Oc1ccc(C)cc1[N+](=O)[O-]` (configuration not stated), the “fluorescence, % of fluorescein control” value is -0.153%. The same measure, in the same setting: with `CC(Cc1ccc(OCC(=O)O)cc1)NCC(O)c1csc(C(F)(F)F)n1` (configuration not stated) the figure was 0.0106%. Turning to `c1ccc(N=NNc2ccccc2)cc1`, the Potency entry was “inactive”. As to `N#CC(C#N)=NNc1cccc(Cl)c1`, the “fluorescence, % of fluorescein control” value was 0.0171%.

As to `CC(O)C(=O)[O][Hg][c]1ccccc1` (configuration not stated), the “fluorescence, % of fluorescein control” value was 0.0672%. The same measure, in the same setting: the value for `COC(=O)C(C)N(C(=O)c1ccco1)c1c(C)cccc1C` (configuration not stated) was 0.082%; that for `CCCCC(CC)COC(=O)OOC(C)(C)C` (configuration not stated) was -0.0817%.

A further test in a line: qHTS assay to test for compound auto fluorescence at 460 nm (blue) in HEK293 cells (AID 720678). The following applies: blue autofluorescence 405/460 nm; series mostly up to 91.3 µM; fluorescence, % of triamterene: at the top concentration. In short, it runs like this: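 Intrinsic compound fluorescence is recorded in live HEK293 cultures after overnight incubation at 37C, 5% CO2, using excitation 405 nm and emission 460 nm. Values are referenced to triamterene.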
`O=c1[nH]c(Cl)c(Cl)cc1Cl`: the “fluorescence, % of triamterene” value is -0.0137%. The same measure, in the same setting: with `Oc1cccc(Cl)c1Cl` the figure was -0.171%.

As to `CC1(C)[C@H](/C=C2\CCSC2=O)[C@@H]1C(=O)OCc1coc(Cc2ccccc2)c1`, the “fluorescence, % of triamterene” value is 0.013%. Still for that read-out and setting: with `C=CC(=O)[O][Sn]([CH2]CCC)([CH2]CCC)[CH2]CCC` the figure was 0.0068%. As to `CCN(CC)C(=S)S`, the Potency result was “inactive”.

On to `Fc1ccc(C(OCCN2CCN(CCCc3ccccc3)CC2)c2ccc(F)cc2)cc1`, for which the “fluorescence, % of triamterene” value was 0.0041% [at 46 µM].

`CO/N=C(\C(=O)OC)c1ccccc1CO/N=C(\C)c1cccc(C(F)(F)F)c1`: the “fluorescence, % of triamterene” value was -0.068%. For `CC[C@H](C)[C@H]1O[C@]2(C=C[C@@H]1C)C[C@@H]1C[C@@H](C/C=C(\C)[C@@H](O[C@H]3C[C@H](OC)[C@@H](O[C@H]4C[C@H](OC)[C@@H](NC)[C@H](C)O4)[C@H](C)O3)[C@@H](C)/C=C/C=C3\CO[C@@H]4[C@H](O)C(C)=C[C@@H](C(=O)O1)[C@]34O)O2`, the “fluorescence, % of triamterene” value is 0.0815%. The same measure, in the same setting: with `CCC(OC(C)=O)C(CC(C)NC)(c1ccccc1)c1ccccc1` (configuration not stated) the figure was -0.26% [at 95.7 µM]; with `O=[N+]([O-])c1cc(C(F)(F)F)c(Cl)c([N+](=O)[O-])c1Nc1ncc(C(F)(F)F)cc1Cl`, -0.139%; with `Brc1cccc(-c2ccccc2)c1`, -0.0219%. As to `S=C=Nc1ccccc1`, the “fluorescence, % of triamterene” value was -0.182% [at 95.7 µM]. In the case of `COP(=O)(OC)Oc1ccc([N+](=O)[O-])cc1`, the “fluorescence, % of triamterene” value was 0.0035%.

For the compound `Cc1c([N+](=O)[O-])c(C)c([N+](=O)[O-])c(C(C)(C)C)c1[N+](=O)[O-]`, the “fluorescence, % of triamterene” value is 0.039%. The same measure, in the same setting: with `CC(=O)[O][Sn]([c]1ccccc1)([c]1ccccc1)[c]1ccccc1` the figure was 0.111%; with `COP(=S)(OC)Oc1nc(Cl)c(Cl)cc1Cl`, -0.237%.

In the case of `CCCCCCCCCCCCCCn1cc[n+](C)c1`, the Potency result was “inactive”. With `BrCCCBr`, the “fluorescence, % of triamterene” value was 0.0715% [at 95.7 µM]. Consider `c1cc[n+]2c(c1)-c1cccc[n+]1CC2`, for which the “fluorescence, % of triamterene” value is 0.337% [at 46 µM].

In the case of `COc1c2c(cc3c1OCO3)CCN(C)C2`, the fluorescence, % of triamterene was 0.0083% [at 18.6 µM]. As for `ClC1=C(Cl)[C@]2(Cl)[C@H]3[C@H]([C@@H]4C=C[C@H]3C4)[C@@]1(Cl)C2(Cl)Cl`, the Potency result is “inactive”. With `COc1cnc(OC)n2nc(NS(=O)(=O)c3c(OCC(F)F)cccc3C(F)(F)F)nc12`, the “fluorescence, % of triamterene” value is -0.108%. The same measure, in the same setting: the value for `COc1ccc2[nH]cc(CCN(C(C)C)C(C)C)c2c1` was 0.0006% [at 95.7 µM]. For the compound `CN(C)C(=S)SSC(=S)N(C)C`, the Potency result is “inactive”. The same measure, in the same setting: the value for `c1ccc(N=NNc2ccccc2)cc1` was “inactive”. Take `N#CC(C#N)=NNc1cccc(Cl)c1`: the “fluorescence, % of triamterene” value is -0.951%. On the same count and under the same terms, the value for `CC(O)C(=O)[O][Hg][c]1ccccc1` (configuration not stated) was 0.0538%; that for `COC(=O)C(C)N(C(=O)c1ccco1)c1c(C)cccc1C` (configuration not stated) was -0.108%; that for `CCCCC(CC)COC(=O)OOC(C)(C)C` (configuration not stated) was -0.0752%.
